Only some compounds are listed: those with a hit (about 18% of all), similar ones and a draw of the others.
RORg inh = inhibitors of mouse ROR gamma transcriptional activity | P51450 | Drosophila S2 Gal4-RORgamma UAS-luciferase reporter, 20 h | Potency, µM (doses to about 53.6 µM), for the others: at the highest dose activity change, negative = inhibition, hits mostly inhibitors | 310,000 compounds, 5.4% hits; also: potency is read from the fitted curve at half-maximal effect; nearly all actives have a fitted effect of over 60% in size
Target sequence (P51450 whole entry, looked up, the tested form may be a part): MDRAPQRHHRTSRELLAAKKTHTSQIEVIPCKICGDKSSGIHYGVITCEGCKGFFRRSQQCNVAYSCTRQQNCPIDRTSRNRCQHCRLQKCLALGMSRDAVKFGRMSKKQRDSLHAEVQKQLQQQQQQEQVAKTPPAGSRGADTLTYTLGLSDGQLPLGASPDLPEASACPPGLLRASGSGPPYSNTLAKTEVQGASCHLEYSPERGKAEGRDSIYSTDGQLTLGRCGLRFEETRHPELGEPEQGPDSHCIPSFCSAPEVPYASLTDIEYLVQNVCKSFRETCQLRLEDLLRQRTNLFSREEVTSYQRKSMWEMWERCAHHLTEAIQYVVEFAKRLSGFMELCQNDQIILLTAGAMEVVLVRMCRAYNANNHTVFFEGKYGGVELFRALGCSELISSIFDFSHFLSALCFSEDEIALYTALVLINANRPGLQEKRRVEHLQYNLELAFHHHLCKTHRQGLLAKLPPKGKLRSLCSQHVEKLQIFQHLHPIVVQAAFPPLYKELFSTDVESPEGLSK
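Drosophila S2 cells stably expressing Gal4-DBD/mouse RORγ fusion under metallothionein promoter plus UAS-luciferase; compound 1 h, then 700 uM CuSO4 induction for 20 h at ambient temperature; inhibition read as reduced luminescence.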
IL-1B inflam inh = blocks inflammasome-driven IL-1 beta release; THP-1 LPS/ATP IL-1B secretion, AlphaLISA, 16 h; active compounds read low; activity change, % at 57.5 µM; 360,000 compounds, 4.7% hits; in the data active = activity change below about -50%; inconclusive = mostly about -30% to -49%
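Secreted IL-1B measured by AlphaLISA bead assay after 16 h compound exposure of THP-1 cells; compounds (final up to 57.5 uM) added 1 h before LPS (250 ng/mL) and ATP (1.25 mM) stimulation; lower signal means less secretion.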
Gal4-VP16 FLuc = Gal4-VP16 reporter inhibition counter-screen. Drosophila S2 Gal4-VP16 UAS-luciferase, luminescence, 20 h. Potency, µM (top dose mostly 53.6 µM), for inactives: at the top dose activity, negative = inhibition, most hits filed as inhibitors. 310,000 compounds, 3.5% hits. AID 2546;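 also: Gal4-VP16 expression switched on by copper sulfate through the metallothionein promoter; potency is read from the fitted curve at half-maximal effect; nearly all actives have a fitted effect of over 50% in size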
LDHA block = blocks human lactate dehydrogenase A; P00338; purified LDHA, NADH/diaphorase-resazurin fluorescence; active compounds read low; activity change, % (values are at about 110 or 230 µM); 480,000 compounds, 0.15% hits; in the data active = activity change below about -30%; inconclusive = mostly about -25% to -30%;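 also: plate controls were DMSO wells for no effect and wells without enzyme for full effect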
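Human LDH5 (2 nM) was incubated with 0.06 mM NADH and 0.2 mM pyruvate for 5 min at room temperature in Tris pH 7.4. Remaining NADH was coupled through diaphorase/resazurin, and resorufin fluorescence was read at 0 and 20 min.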
TDP1 cell noCPT = qHTS for Inhibitors of human tyrosyl-DNA phosphodiesterase 1 (TDP1): qHTS in cells in absence of CPT. Potency, µM (titrated, usually from 46.2 µM), inactives show at the highest dose activity change, negative = growth inhibition, hits mostly inhibitors. 420,000 compounds, 15% hits. DT40 Tdp1-/- hTDP1 cells, no CPT, ATP luminescence, 48 h; also: potency is read from the fitted curve at half-maximal effect; nearly all actives have a fitted effect of over 55% in size
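Cells were dispensed at 400 per well, compounds added by pin tool, plates incubated ≥48 hr at 37 °C, then CellTiter-Glo added for 30 min at room temperature before luminescence reading. Line: DT40 Tdp1-/- complemented with hTDP1; camptothecin omitted.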
DT40 TDP1 CPT = DT40-hTDP1 cell growth loss with CPT | chicken DT40 Tdp1-/-;hTDP1 cells + 20 nM CPT, ATP luminescence, 48 h | Potency, µM (titrated, usually from 46.2 µM), for the others: top-dose activity change, negative = growth inhibition, usual class: inhibitors | 420,000 compounds, 12% hits; also: potency is read from the fitted curve at half-maximal effect; nearly all actives have a fitted effect of over 55% in size
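Cell growth measured by CellTiter-Glo luminescence after a minimum 48 h, 37 C compound exposure with 20 nM CPT in Tdp1-knockout DT40 cells stably expressing hTDP1, seeded 400/well; qHTS titration format.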
* = called active by the depositor; u = inconclusive; x = no result shown; [ ] = remark or other dose. Unless noted, calls follow the shape of the dose curve; as a rule, active = well fitted curve in the direction sought with a large enough effect; inconclusive = small, poorly fitted or top-dose-only effect, or another doubt; inactive = no such curve, though single readings can be large; an effect the other way counts as inactive or inconclusive. Unless noted, % is scaled to controls: 0 for no effect and ±100 for the full control effect.

SMILES	RORg inh	IL-1B inflam inh	Gal4-VP16 FLuc	LDHA block	TDP1 cell noCPT	DT40 TDP1 CPT
O=C(C1CC(=O)N(C2CCCC2)C1)N1CCN(c2cccc(Cl)c2)CC1 (stereo unspecified)	21%	1	-6%	0	23µM*	18µM*
O=C(Nc1ccc(Cl)cc1)N1CCN(c2cc(=O)n3nc(-c4ccco4)sc3n2)CC1	x	x	x	0	x	x
CC(OC(=O)c1cc(-c2ccc(F)cc2)nc2ccccc12)C(N)=O (stereo unspecified)	x	x	x	4	x	x
COc1ccc(/C=N/n2c(COc3ccccc3)n[nH]c2=S)cc1OC	5µM*	34	-3%	-7	-5%	-4%
COc1ccc(C(=O)N/C(=C\c2cc3ccc(OC)cc3nc2Cl)C(=O)N(C)C)cc1	x	x	x	3	x	x
COc1ccc(/C=C/c2nc(C#N)c(N3CCCCC3)o2)cc1OC	x	x	x	3	16µM*	23µM*
N#Cc1ccccc1CN1C(=O)c2ccccc2S1(=O)=O	6%	-3	-1%	-5	-5%	13%
COc1ccc(/C=N/OCC(=O)N2CC3(C)CC2CC(C)(C)C3)cc1 (stereo unspecified)	0%	u	-2%	0	-14%	-15%
Fc1cc(F)cc(NC(=S)N2CCC(c3ccccc3)C2)c1 (stereo unspecified)	u	0	-6%	0	21%	-5%
CN(Cc1ccccc1Cl)C(=O)c1ccc2c(c1)CCCN2S(C)(=O)=O	x	x	x	0	x	x
COc1cccc2cc(C(=O)NCCc3c(C)[nH]c4ccc(C)cc34)c(=O)oc12	x	x	x	3	x	x
COC(Cn1c2c(c3cc(C)ccc31)CCCC2NCc1ccccc1)OC (stereo unspecified)	-20%	12	13%	2	15µM*	u
CC(=O)Nc1ccc(C(=O)Nc2ccncc2)cc1	-6%	4	-5%	-4	-25%	-12%
CC(C)Cn1c(C2CC(=O)N(c3cccc(C(F)(F)F)c3)C2)nc2ccccc21 (stereo unspecified)	x	x	x	-5	x	x
CC(=O)N(C)c1ccc(N=Nc2c(C)[nH]n(-c3ccccc3)c2=O)cc1	20µM*	9	u	-1	u	u
COc1ccccc1NC(=O)N(Cc1ccc2c(c1)OCO2)Cc1nc2ccccc2c(=O)[nH]1	u	14	-24%	-1	13µM*	18µM*
CC1C(=O)N(Cc2cn(Cc3ccco3)nn2)CCS(=O)(=O)N1Cc1ccc(-c2cccc(N(C)C)c2)cc1 (stereo unspecified)	x	-18	x	7	16µM*	26µM*
CC(c1cccs1)N(C)C(=O)Cc1n[nH]c(=O)c2ccccc12 (stereo unspecified)	x	x	x	2	x	x
COc1ccc(N2C(=O)C(CN3CCCCC3)C2c2ccccc2)cc1 (stereo unspecified)	8%	16	-7%[10 µM]	-4	13µM*	u
O[C@@H]1C[C@H](c2ccc(Cl)cc2)N(CC2CCCCC2)C[C@H]1n1cc(C2CC2)nn1	x	8	x	0	u	u
Cc1ccc(NC(=S)NC(NC(=O)C(C)(C)C)C(Cl)(Cl)Cl)c(C)c1 (stereo unspecified)	13µM*	-10	-25%	-16	u	u
CCCN1C(=O)/C(=C/c2c(N3CCNC(=O)C3CC(=O)OCC)nc3c(C)cccn3c2=O)SC1=S (stereo unspecified)	-3%	15	-5%	0	16µM*	18µM*
Cc1oc(-c2ccc(C(=O)NCCC(C)C)cc2)nc1CN1CCc2ccccc21	x	x	x	-6	x	x
CC(=O)Oc1ccc(/C=C2\C=C(c3ccc(C)cc3)OC2=O)cc1	0.45µM*	10	u	-6	-5%	2%
C#CCNC(=O)C[C@@H]1C[C@@]2(C(=O)OC)CCCCC=C2N(Cc2cccc3ccccc23)C1=O	x	-1	x	-1	u	u
SMILES	RORg inh	IL-1B inflam inh	Gal4-VP16 FLuc	LDHA block	TDP1 cell noCPT	DT40 TDP1 CPT
O=C(CSc1ncnc2sc3c(c12)CCCC3)N1CCC(c2noc3ccc(F)cc23)CC1	-15%	4	-8%	-6	10µM*	11µM*
Cc1c(Cl)cccc1N=C1NN=C(c2ccc3c(c2)CC(C)N3S(C)(=O)=O)CS1 (stereo unspecified)	x	x	x	0	x	x
CCOc1ccc(Br)cc1C1C(C(=O)OC)=C(N)Oc2cc(N(C)C)ccc21 (stereo unspecified)	2%	30	2%	19	u	5.2µM*
CCN(CC)C(=O)c1ccc(-c2nnc(Nc3ccc(C(=O)NC)cc3)c3ccccc23)cc1	-5%	-25	-2%	-2	u	15µM*
CN(Cc1cccs1)C(=O)c1cccc(C#N)c1	x	x	x	3	x	x
CC(=O)c1cc(CN2CCN(CCC(C)C)C(CCO)C2)cs1 (stereo unspecified)	-14%	7	-16%	-3	u	16µM*
O=Cc1ccccc1OCc1ccccc1	x	x	x	5	x	x
O=C(c1ccccc1O)N1CCN(C(=O)c2cc(=O)[nH]c3ccccc23)CC1	x	x	x	1	x	x
C=CCn1c(SCC(C)=O)nc2scc(-c3ccco3)c2c1=O	u	-5	u	2	13µM*	u
COCCNC(=O)CSc1ncnc2sc(-c3ccccc3)cc12	-15%	-3	-9%	-2	-26%	-19%
O=C(Nc1cc(Cl)cc2c1-c1ccc(Cl)cc1C2O)C(Cl)Cl (stereo unspecified)	x	-61*	x	6	u	23µM*
CCn1c(SCC(=O)N(C)CCOc2ccc(Br)cc2)nnc1C1CC1	x	x	x	0	x	x
N#CC(c1ccc(Cl)cc1)c1nc2ccccc2nc1C(F)(F)F (stereo unspecified)	u	21	10µM*	3	-17%	-2%
Cc1cc(/C=C/c2ccnc3ccccc23)ccc1N(C)C	x	x	x	x	5.6µM*	5.6µM*
CC(=O)c1ccc(NC(=O)CC2C=CCC2)cc1 (stereo unspecified)	x	x	x	0	x	x
CC(C)(C)OC(=O)N/N=C/c1c(Cl)cccc1Cl	x	x	x	-2	x	x
Cc1nn(-c2ccccc2)c(C)c1/C=N/NC(=O)c1cc(-c2ccc(Br)s2)[nH]n1	u	44	-1%[0.365 µM]	-1	4.6µM*	2.9µM*
CCS(=O)(=O)N1CCCc2cc(C(=O)Nc3ccccc3C(=O)OC)ccc21	x	x	x	-17	x	x
